Target: IKBKAP
Experiment: pooled miR-30 sensor sort-seq; sequence = guide strand
Settings: shRNA
Further: reference of the scale not given here.

Sequence | sensor-assay potency score (higher = more potent)
TTCTATAATATCCAGTCTGTTA | -1.24
TTGCAGTAGAATTGGGACCTAG | -0.443
TTTGTCTATAGTAAACCGCTGA | -0.157
TCTTCGTGACATCTTCTTCTTT | -0.422
TATAACTTCAGAGCTTCGTTAT | -0.855
TAATTCATTAACATCTACCAGA | -0.538
TTCTGAACCAATGAGCACCGTC | -0.483
TTGTCTATAGTAAACCGCTGAT | -0.619
TAGCATCGCAGACAAGGTCTAT | -0.408
TATTTGTCTATAGTAAACCGCT | -0.467
TTCTTCTGTTGATCTTTGGTGG | -0.174

Target: IKBKB
Experiment: as above
Settings: shRNA

Sequence | sensor-assay potency score (higher = more potent)
TTGCTTGCTCCTCTAGGTCGTC | -0.796
TTCGCTAACAACAATGTCCACC | -0.709
TAAGTCCACAATGTCGGTCTGC | -0.424
TAAGTTTAAGATGTCATCCAGG | -0.453
TCTTCTTCCGTCTGTAACCAGC | -1.13
TTTCCTGATTGTGCCATCGGAT | -0.945
TTTGAATTGGACACTGTCCAGT | -0.0592
TTGCTCGCTGTACTTCTCCAGG | -0.598
TAGTCTCCTGTACAGCTCCCTT | -1.81
TTGAAAACTTCACCGTTCCATT | -0.697
TTGCTCCTCTAGGTCGTCCAGC | -1.32
TTTTGTGTATTAACCTCTGTTC | -0.501

Target: IKBKG
Experiment: as above
Settings: shRNA

Sequence | sensor-assay potency score (higher = more potent)
TCACAATCTTGTGCTGCTCGGC | -0.555
TTCCTCATGTCCTCGATCCTGG | -0.0606
TACGTCCTGATCTGCTGCCGGG | -1.55
TTATCGATCACCTCCTGTTTGG | -0.717
TCGTATTCTTGGAAGAGCTGGT | 0.277
TTAGTGGCAGCCTCCAAGCGAC | -1.14
TTCAGTTTGCTGTACTCCCTCT | -0.286
TGTGGTTGTCGTATTCTTGGAA | 0.455
TTTGAGATCTTCCAGCTGCATT | -1.36
TTGCACATGAGGAACTCCTTCT | 0.171
TTGGAAATGCAGAAGCTCCTCG | 0.49
TTTGCTGTACTCCCTCTGCAGC | -0.913

Target: IL10
Experiment: as above
Settings: shRNA

Sequence | sensor-assay potency score (higher = more potent)
TTGATGAAGATGTCAAACTCAC | -0.225
ATTAAAGGCATTCTTCACCTGC | -0.126
TTGCTCTTGTTTTCACAGGGAA | -0.544
AAGAAAGTCTTCACTCTGCTGA | 0.0469
AACAACAAGTTGTCCAGCTGAT | 0.182

Source: the OligoGym collection
